PubChem BioAssay AID1347416 (National Center for Advancing Translational Sciences (NCATS), 2020)
About 1,600 (39%) of roughly 4,100 compounds were called active. About 25% were inconclusive and are not listed. This is one part of the list. A number with no mark means an inactive call. The call rests on the fitted dose curve; in most records, active means well fitted inhibition curve with a large enough effect; inconclusive means small, poorly fitted or top-dose-only effect; inactive means no such curve, though single readings can be large or run the other way.

experiment: qHTS Validation assay for Inhibitors of Plasmodium falciparum Dd2 growth in vitro; further: nearly all actives have a fitted effect of over 70% in size; conditions: P. falciparum Dd2 in RBCs, SYBR Green growth, 72 h; series mostly up to 28.7 µM; activity change, negative = inhibition: at the top concentration
How it was run: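 P. falciparum Dd2-infected red blood cells (2.5% hematocrit, 0.3% parasitemia) grown 72 h at 37 °C under 5% O2 with compounds in a titration, 29 uM to 0.5 nM final. Growth read as SYBR Green-1 fluorescence after ~16 h lysis; artesunate 300 nM as positive control.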
On the % scale 0 is the no-effect control and ±100 the full control effect; potency means the concentration at half of the fitted maximal effect.

| SMILES | activity change, negative = inhibition | Potency |
| --- | --- | --- |
| c1ccc(-[n+]2nc(Nc3cccc4ccccc34)sc2-c2c3ccccc3cc3ccccc23)cc1 | – | 5.96 µM (active) |
| Oc1ccccc1C1=NN(c2ccccc2)C(c2ccccc2)C1 (configuration not stated) | – | 7.5 µM (active) |
| COc1ccccc1CC(=O)N1CCC2(CC1)N=C(c1cccc(Br)c1)NO2 | -7.17% | – |
| O=C(c1ccc([N+](=O)[O-])o1)N1CCN(c2nc3c(F)cc(F)cc3s2)CC1 | – | 5.96 µM (active) |
| COc1cc(O)c(C(CCN2CCN(c3ccccc3)CC2)c2ccc(N(C)C)cc2)c(OC)c1 (configuration not stated) | – | 0.596 µM (active) |
| O=C(COc1ccc(-c2nnc3n2CCCC3)cc1)Nc1cccc(Br)c1 | -17.9% | – |
| Cc1nc(-c2ccccc2OC2CN(S(=O)(=O)Cc3ccccc3F)C2)no1 | -13% | – |
| NS(=O)(=O)c1ccc(NC(=O)CN2C(=O)COc3ccc(Cl)cc32)cc1 | 13.6% | – |
| COC1C(=O)N(c2cccc(F)c2)C12CCN(C(=O)c1cc3ccccc3[nH]1)CC2 (configuration not stated) | -71.7% | – |
| COc1cccc(CN2C(=O)OC3(CCN(Cc4c[nH]c5ccccc45)CC3)C2(C)c2cccnc2)c1 (configuration not stated) | – | 8.41 µM (active) |
| Cc1ccc(NC(=O)c2cc(C(=O)c3cc(Cl)ccc3O)cn(-c3ccc(C)cc3)c2=O)cc1 | – | 0.422 µM (active) |
| O=C1COCC2(CN(Cc3ccsc3)C2)CN1Cc1cccc(OC(F)(F)F)c1 | – | 17.2 µM (active) |
| O=C(NC1CC1)c1ccc(CSCc2cccc(F)c2)o1 | – | 8.41 µM (active) |
| CCNc1nc(NC(C)(C)C)nc(N2CCCC2)n1 | – | 2.37 µM (active) |
| Cc1cc(C)cc(N2C(N)=NC(N)=NC2c2cccc(Cl)c2)c1 (configuration not stated) | -28.9% | – |
| CCn1cc(CN2CCC(N3CC(OCC4CC4)C34CCCCC4)CC2)cn1 (configuration not stated) | – | 8.41 µM (active) |
| COc1cccc(NC(=O)c2ccc(-c3nnc4ccc(NC(=O)C5CCC5)cn34)cc2)c1 | – | 3.76 µM (active) |
| CCOc1ccc(NC(=O)c2nnn3cc(C)[nH]c(=O)c23)cc1 | – | 10.6 µM (active) |
| CCn1cc(CN2CCCC(c3nc(C(C)C)no3)CCNC(=O)CC2)cn1 (configuration not stated) | 15.1% | – |
| COc1ccc(C2=[N+](C)CCn3cccc32)c(OC)c1 | – | 10.6 µM (active) |
| CC(C)(C)c1ccc(N2C(=O)CSC2c2cccnc2)cc1 (configuration not stated) | -11.4% | – |
| Cc1nnc(SCC(=O)Nc2nccs2)o1 | 35.8% | – |
| O=C(C[C@@H]1CCNC[C@@H]1Cc1cc(CSc2ccccc2)on1)N1CCN(c2ccccc2)CC1 | – | 8.41 µM (active) |

| SMILES | activity change, negative = inhibition | Potency |
| --- | --- | --- |
| COc1ccccc1CC(=O)N1CCC(n2cc(-c3nc(C)no3)nn2)CC1 | 1.69% | – |
| Cc1cc2c(c3oc(=O)c4ccccc4c13)CN(Cc1ccc(F)cc1)CO2 | – | 2.66 µM (active) |
| Cc1nn(C(=O)CCCC(=O)N2CCCC2c2nc(C3CCOCC3)no2)c2ccccc12 (configuration not stated) | 0% | – |
| Nc1ccc2nc(-c3cccs3)[nH]c2c1 | -28.3% | – |
| CCOC(=O)c1c(S(=O)(=O)N2CCC(C(=O)Nc3ccc(F)cc3F)CC2)c(C)n(C)c1C | 48.1% | – |
| O[C@H]1[C@H](NCC2CCCCC2)[C@H]2CO[C@H](O2)[C@@H]1N1CCC(Cc2ccccc2)CC1 | – | 1.37 µM (active) |
| CN1CCCCCC(O)c2cc(C(=O)N3CCN(Cc4ccccc4)CC3)ccc21 (configuration not stated) | -27.5% | – |
| COc1cc(F)ccc1-c1nc(-c2c(C)noc2C)cc2[nH]c(C)cc12 | -24.1% [at 43.1 µM] | – |
| Cn1cc(C(=O)NCCN2CCN(c3cccc(Cl)c3)CC2)c2c3ccccc3n(C)c2c1=O | – | 4.73 µM (active) |
| COc1cccc(N2C(=O)C(CC(=O)Nc3ccccc3)N(CCc3sccc3C)C2=O)c1 (configuration not stated) | 21.4% | – |
| CCc1nc2cc(N3CCC(C(=O)NCc4ccc5c(c4)OCO5)CC3)cnc2nc1CC | -21.2% | – |
| Cc1nc2sc(C(c3ccco3)N3CCN(C(c4ccccc4)c4ccccc4)CC3)c(O)n2n1 (configuration not stated) | – | 5.96 µM (active) |
| C[C@@H](c1ccccc1)N1C(=O)[C@@H]2CN(C(=O)c3cccnc3)CCN2C1=O | 37.2% [at 43.1 µM] | – |
| COCCCNC(=O)C(NC(=O)c1ccc(OC)cc1)C1CCN(C(=O)c2cccc(OC)c2)CC1 (configuration not stated) | 0.813% | – |
| COc1ccc(C(=O)N[C@@H]2CCC[C@@H]2C(=O)NCc2ccc(C)o2)cn1 | -6.41% | – |
| CC1=C[C@@H](CN2CCOCC2)[C@H](C(C)C)C[C@H]1Cc1nnc(-c2ccc([N+](=O)[O-])cc2)o1 | – | 9.44 µM (active) |
| CC12CC3CC(C)(C1)CC(Nc1nc(N4CCOCC4)nc4ccccc14)(C3)C2 | – | 9.44 µM (active) |
| Cc1noc(C)c1CCC(=O)NC1CCc2nn(CC3CC3)c(=O)n2CC1 (configuration not stated) | 14.8% | – |
| O=C(NC1CC1)c1ccccc1OCC1CCCN(Cc2cccc3[nH]ccc23)C1 (configuration not stated) | – | 5.96 µM (active) |
| COc1cc(Cl)c(C)cc1NC(C)C(=O)Nc1cc(C(F)(F)F)ccc1N1CCOCC1 (configuration not stated) | – | 0.422 µM (active) |
| Cc1ccc(Cl)cc1NC(=O)c1cc(S(=O)(=O)N2CCOCC2)cn1C | -14.4% | – |
| COCCN1CCNc2nc(CNCc3cnccn3)n(Cc3ccccc3)c2C1=O | 0% [at 43.1 µM] | – |
| Cc1ccc(Oc2c(C(F)(F)F)oc3c(CN4CCC(C)CC4)c(O)ccc3c2=O)cc1 | – | 1.68 µM (active) |

| SMILES | activity change, negative = inhibition | Potency |
| --- | --- | --- |
| CCN(CC)CCNC(=O)C1CCCN(S(=O)(=O)c2ccccc2)CCC(=O)NCC1 (configuration not stated) | 5.63% | – |
| COc1cccc(NC(=O)CSc2nc(=O)[nH]c3c2CCCC3)c1 | -1.41% | – |
| CCN1CCN(c2nc3c(s2)CN(C(=O)Cc2cccnc2)CC3)CC1 | 29.4% | – |
| Cc1ccc(N(C)C2=NC(=O)CS2)cc1Cl | – | 9.44 µM (active) |
| c1ccc2sc(Sc3ncnc4sccc34)nc2c1 | – | 0.944 µM (active) |
| Cc1cc(NC(=O)c2cc(-c3ccco3)on2)nn1Cc1ccc(Cl)cc1 | – | 8.41 µM (active) |
| C1CCC(COCCc2noc(C3CNC3)n2)C1 | -91.5% | – |
| COc1ccccc1NC(=O)Cn1c(=O)n(CCC(=O)NCC2CCCO2)c(=O)c2cc(OC)c(OC)cc21 (configuration not stated) | -20.6% | – |
| CC(C)c1ccc(CC(=O)N2CCCc3ncc(C(=O)NCCc4c[nH]c5ccccc45)cc32)cc1 | – | 15 µM (active) |
| Cc1ccc(Oc2nc3c(c(=O)n(Cc4ccccc4)c(=O)n3C)n2C)cc1C | 42.4% | – |
| Oc1ccc(Cl)cc1-c1cc(C(F)(F)C(F)F)nc(-c2ccccc2)n1 | – | 0.842 µM (active) |
| NCCn1cc(C(=O)N2CCCC(c3[nH]ncc3Cc3ccccc3)C2)nn1 (configuration not stated) | 35.2% | – |
| COc1cccc(NC(=O)CN(C)C(=O)c2ccc(-c3ccc(Cl)cc3)o2)c1 | – | 4.22 µM (active) |
| O=C(c1ccncc1)N1CCC(Cc2nc(-c3ccccc3)n[nH]2)CC1 | -3.39% | – |
| COc1ccc(C2=C(C(C)=O)Sc3nnc(-c4ccc(Cl)cc4)n3N2C(C)=O)cc1OC | – | 3.76 µM (active) |
| COc1ccc2c(c1)C=C([C@@H]1C[C@H]3CN(c4ccccc4)C(=O)[C@]34CCCN14)CO2 | – | 0.944 µM (active) |
| CCCCNc1cc(C)nc(NCc2ccccc2)n1 | – | 9.44 µM (active) |
| COc1ccc(-c2nc3scc(CCNC(=O)c4cccc(Br)c4)n3n2)cc1 | 24.6% | – |
| COc1ccc(C2c3[nH]c4ccccc4c3C[C@H]3C(=O)N(C4CCN(Cc5ccccc5)CC4)CC(=O)N23)c(OC)c1 (some centres not stated) | – | 2.37 µM (active) |
| CCOc1ccccc1NC(=O)Cn1c(-c2ccccc2)nc(C)cc1=O | -19.7% | – |
| COCC(=O)N1CCc2nc(-c3ccccc3)nc(-c3ccc(Cl)cc3)c2C1 | 0% | – |
| CC(C)c1ccc(-c2noc(SCC(=O)N3CCN(c4ccc(F)cc4)CC3)n2)cc1 | – | 0.668 µM (active) |
| Cn1cccc1CN1CCC(N2CC(OCC3CC3)C23CCCCC3)CC1 (configuration not stated) | – | 7.5 µM (active) |

| SMILES | activity change, negative = inhibition | Potency |
| --- | --- | --- |
| O=C(NCc1nc2ccccc2[nH]1)C1=C[C@@H](c2ccccc2)C[C@@H](OCc2ccc(CO)cc2)O1 | 23.3% | – |
| CCCN(CCC)CCCNC(=S)Nc1ccc2nc(N3CCCC3)cc(C)c2c1 | -17.7% | – |
| CCn1cc(C(=O)N2CCN(c3ccccc3)CC2)c(=O)c2cc(S(=O)(=O)N(C)C3CCCCC3)ccc21 | 31.9% | – |
| CCOc1cc(C2NC(=O)c3c(sc4c3CCN(C)C4)N2)ccc1OC(=O)c1ccccc1Cl (configuration not stated) | 28.3% | – |
| O=C(c1nnc(CN2CCC(F)(F)CC2)n1-c1cccnc1)N1CCC[C@@H]1C(c1ccccc1)c1ccccc1 | – | 15 µM (active) |
| S=c1[nH]cc(-c2ccc(Cl)cc2)n1-c1ccccc1 | -26.5% | – |
| CC(C)c1ccccc1NC(=O)Cn1cccc1-c1nc(-c2ccccc2)no1 | – | 4.22 µM (active) |
| CN(C)CCNC(=O)c1ccc2c(c1)N(Cc1c(F)cccc1Cl)C(=O)c1ccccc1S2 | – | 2.11 µM (active) |
| COc1ccccc1C1c2[nH]c3ccccc3c2C[C@H]2C(=O)N(C3CCN(Cc4ccccc4)CC3)CC(=O)N12 (some centres not stated) | – | 2.11 µM (active) |
| CC(=O)Nc1ccc(NS(=O)(=O)c2cc(Br)cc3c2N(C(=O)C2CC2)CC3)cc1 | 25.6% | – |
| c1ccc(-c2nc(N3CCCCCC3)c3ccccc3n2)nc1 | – | 1.68 µM (active) |
| CN(c1ccccc1)c1cc(=O)c2ccnc(-c3ccncc3)c2o1 | 7.74% [at 43.1 µM] | – |
| Cc1nc2c(c(-c3ccc(O)cc3)n1)CN(C(=O)c1cccc(Cl)c1)CC2 | 1.23% | – |
| Cc1cc(C)cc(C(=O)NC2CCN(c3cc(-c4ccc(F)cc4)[nH]n3)C2)c1 (configuration not stated) | -3.35% | – |
| CCOc1ccc(CN2CC[C@@](C)(O)[C@H](N3CCCC3)C2)cc1 | -16.2% | – |
| CCN(c1ccccc1)S(=O)(=O)c1c(-c2ccc(C)cc2)csc1C(=O)OC | -3.17% | – |
| CC(=O)C1=C(c2ccc(Br)cc2)N(C(C)=O)n2c(nnc2C2CCCCC2)S1 | – | 2.99 µM (active) |
| CC1(CNc2ccccc2)COc2ccc(C(=O)NCc3cccc(F)c3)cc2N1 (configuration not stated) | -24.8% [at 43.1 µM] | – |
| COc1ccc(-c2ccc3nnc(CNC(=O)Cc4cccc(F)c4)n3n2)cc1 | 38.7% | – |
| COc1ccccc1C(=O)NCCn1ccn2nc(-c3cc(C)ccc3C)cc2c1=O | -2.98% | – |
| O=C(Cc1cccc(F)c1)N1CCCC(Cc2nc(C3CCOCC3)no2)C1 (configuration not stated) | -15.4% | – |
| NS(=O)(=O)c1ccc(CCNC(=O)c2ccc3nc(CCc4ccccc4)oc3c2)cc1 | 7.99% | – |
| Cc1ccc(C(=O)NCCn2c(C)cc3ccccc32)cc1C | 0% | – |
